# 12-LOX inh – blocks human arachidonate 12S-lipoxygenase. Potency, µM (doses to about 108 µM), for the others: top-dose activity change, negative = inhibition, most hits filed as inhibitors. P18054. AID 1671190. hit rate 1.1% among 580,000. purified 12hLO, xylenol orange hydroperoxide absorbance; also: potency is read from the fitted curve at half-maximal effect
# Target sequence (P18054 whole entry, looked up): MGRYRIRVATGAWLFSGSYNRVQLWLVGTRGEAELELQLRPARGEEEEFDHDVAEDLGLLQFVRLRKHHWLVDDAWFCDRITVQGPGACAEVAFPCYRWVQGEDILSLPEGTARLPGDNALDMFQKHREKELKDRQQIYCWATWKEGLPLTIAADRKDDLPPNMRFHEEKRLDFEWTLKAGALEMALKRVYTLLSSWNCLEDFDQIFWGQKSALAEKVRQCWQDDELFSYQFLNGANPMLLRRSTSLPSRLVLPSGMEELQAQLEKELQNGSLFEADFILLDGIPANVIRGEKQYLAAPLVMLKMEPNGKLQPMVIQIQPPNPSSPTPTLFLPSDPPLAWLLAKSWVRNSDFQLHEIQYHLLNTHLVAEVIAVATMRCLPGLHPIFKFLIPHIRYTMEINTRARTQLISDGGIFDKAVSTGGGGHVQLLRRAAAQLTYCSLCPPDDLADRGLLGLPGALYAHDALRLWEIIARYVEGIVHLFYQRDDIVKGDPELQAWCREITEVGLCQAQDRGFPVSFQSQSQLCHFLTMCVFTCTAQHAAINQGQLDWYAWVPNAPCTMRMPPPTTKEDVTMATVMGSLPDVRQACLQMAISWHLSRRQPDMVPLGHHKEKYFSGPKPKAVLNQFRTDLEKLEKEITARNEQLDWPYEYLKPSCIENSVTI
#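 Purified human 12hLO (150 nM final) in 25 mM Hepes, 0.01% Triton X-100, pH 7.0 was preincubated 15 min at room temperature with compound. Then 40 uM arachidonic acid was added, 30 min. Hydroperoxide was read by Fe-XO absorbance ratio 573/405 nm.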
# TDP1 cell noCPT – qHTS for Inhibitors of human tyrosyl-DNA phosphodiesterase 1 (TDP1): qHTS in cells in absence of CPT; hit rate 15% among 420,000; DT40 Tdp1-/- hTDP1 cells, no CPT, ATP luminescence, 48 h; Potency, µM (series often up to 46.2 µM), without a hit: top-dose activity change, negative = growth inhibition, actives largely listed as inhibitors; AID 686978, 2013; also: potency is read from the fitted curve at half-maximal effect; nearly all actives have a fitted effect of over 55% in size
#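 No-CPT arm: Tdp1-/-;hTDP1 DT40 cells (400/well) plus compounds, incubated ≥48 hr at 37 °C. Readout CellTiter-Glo luminescence.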
# TDP1 cell CPT – DT40-hTDP1 cell growth loss with CPT. chicken DT40 Tdp1-/-;hTDP1 cells + 20 nM CPT, ATP luminescence, 48 h. Potency, µM (doses to about 46.2 µM), for the others: at the top dose activity change, negative = growth inhibition, actives largely listed as inhibitors. hit rate 12% among 420,000; also: potency is read from the fitted curve at half-maximal effect; nearly all actives have a fitted effect of over 55% in size
#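 Chicken DT40 Tdp1-/- cells complemented with human TDP1, 400 cells/well, exposed to compounds plus 20 nM camptothecin for at least 48 h at 37 C; viability read as ATP content by CellTiter-Glo luminescence.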
# HT1080-NT tox – kills 2HG-producing HT-1080-NT fibrosarcoma cells; HT-1080-NT fibrosarcoma viability, CellTiter-Glo ATP luminescence, 48 h; hit rate 1.6% among 360,000; AID 686970; Potency, µM (top dose mostly 46.1 µM), for inactives: top-dose activity, negative = less viability, most hits filed as cytotoxic;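 also: NT is the 2HG producing partner of a matched IDH1 knockdown line; potency is read from the fitted curve at half-maximal effect; 0% = DMSO-treated cells and -100% = media-only wells without cells; nearly all actives have a fitted effect of over 55% in size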
#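 Toxicity toward the 2HG-producing NT line was scored as %Activity, normalised to DMSO and no-cell wells, from CellTiter-Glo luminescence after 48 hours' treatment.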
# HT1080 IDH1KD tx – kills HT-1080 cells with IDH1 knockdown. HT-1080 IDH1 knockdown viability, ATP luminescence, 48 h. Potency, µM (doses to about 46.1 µM), without a hit: at the top dose activity, negative = toxicity, actives largely listed as cytotoxic. hit rate 2% among 360,000;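 also: potency is read from the fitted curve at half-maximal effect; 0% = DMSO wells and -100% = cell-free medium wells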
#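 Cytotoxicity counter-line: IDH1KD HT-1080, 48 h, CellTiter-Glo. Curves classed by r2, magnitude and activity.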
# IL1B secr inh – blocks inflammasome-driven IL-1 beta release | THP-1 LPS/ATP IL-1B secretion, AlphaLISA, 16 h; stronger effect = lower value | activity change, % at 57.5 µM | hit rate 4.7% among 360,000 | AID 743279; in the data active = activity change below about -50%; inconclusive = mostly about -30% to -49%
#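 THP-1 cells pretreated 1 hr with compounds (up to 57.5 uM final), then stimulated with LPS (250 ng/mL final) plus ATP (1.25 mM final); secreted IL-1B measured by AlphaLISA after 16 hr, decreased signal indicating inhibition.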
# * = called active by the depositor; ? = inconclusive; / = no result given; ! = a repeat was not active; [ ] = dose if it differs, or a comment. The full list was thinned out, with hits kept by preference. Unless noted, calls follow the shape of the dose curve; as a rule, active = well fitted curve in the direction sought with a large enough effect; inconclusive = small, poorly fitted or top-dose-only effect, or another doubt; inactive = no such curve, though single readings can be large; an effect the other way counts as inactive or inconclusive. Unless noted, % is scaled to controls: 0 for no effect and ±100 for the full control effect.
SMILES,12-LOX inh,TDP1 cell noCPT,TDP1 cell CPT,HT1080-NT tox,HT1080 IDH1KD tx,IL1B secr inh
CC1CCC(NC(=O)C23CC4CC(CC(C4)C2)C3)CC1 (centres undefined),23%,/,/,/,/,/
CCCn1nc(C(=O)NCC(c2ccccc2)N2CCCC2)ccc1=O (centres undefined),23%,/,/,/,/,/
O=C(CN1C(=O)C(=O)c2ccccc21)NCCc1ccccc1,-13%,?,?,3%,0%,13
C1CCC(NC(=NC2C3CC4CC(C3)CC2C4)N2CCOCC2)CC1 (centres undefined),10%[176 µM],23µM*,29µM*!,/,/,/
Cc1ccc(N(C(=O)c2snc(C(N)=O)c2N)C(C(=O)NCC2CCCO2)c2ccc(C)o2)c(C)c1 (centres undefined),?,16µM*,18µM*,0%,-25%,?
CCN1CCN(c2sc(S(=O)(=O)CC)nc2S(=O)(=O)c2ccc(C)cc2)CC1,10%,-7%,-4%,3%,-5%,-28
CC(=O)N1c2ccc(S(=O)(=O)NCCC(=O)NCCc3ccc(C)cc3)cc2CC1C (centres undefined),5%,?,21µM*,0%,-27%,40
O=[N+]([O-])c1ccc(N/N=C/c2ccc[nH]2)cc1,35µM*,23µM*,?,-4%,-22%,-77*
N#C/C(=C\c1ccc(OCc2ccc(Cl)c(Cl)c2)cc1)C(=O)c1ccccc1,-62%,/,/,/,/,/
CCN1CCN(Cc2cccc(Oc3ccc(Cl)cc3)c2)CC1,-43%[57.4 µM],16µM*,?,?,?,-27
Cc1ccc(O)c(C2=Nc3ccccc3N=C(c3cccs3)C2)c1,0%,16µM*,?,0%,-1%,-12
CCCCCCCCCCOC(=O)Cn1c(COc2ccc(Cl)cc2)[n+](C)c2ccccc21,?,4.6µM*,4.1µM*,-24%,-22%,-72*
Cc1ccc(CNc2oc(COc3ccccc3F)nc2C#N)cc1,0%,/,/,/,/,/
CN(C)CCCN(C(=O)c1cc2ccccc2oc1=O)c1nc2ccc(F)cc2s1,?,?,-20%,-4%,10%,0
CCCn1nc(C(=O)Nc2cc(C)ccc2OC)c2ccccc2c1=O,1%,/,/,/,/,/
CN(Cc1ccccc1)Cc1cc(=O)n2cc(Br)ccc2n1,-7%,/,/,/,/,/
O=C(C1=C[C@@H](c2csc3ccccc23)C[C@@H](OCc2ccc(CO)cc2)O1)N1CCN(Cc2ccc3c(c2)OCO3)CC1,?,?,?,-21%,?,?
O=C(CCC1N=C2c3ccccc3N=C(SCc3ccc(Cl)cc3)N2C1=O)NCc1cccs1 (centres undefined),-1%,?,?,/,/,/
CCCCCCCCCCOC(=O)Cn1c(COc2ccccc2C)[n+](C)c2ccccc21,/,1µM*,1.6µM*,23µM*,12µM*,-97*
ON=C1c2ccccc2-c2ccc(F)cc21,-6%,18µM*,?,1%,-1%,-12
Cc1ccc(CNCCN(C)C)s1,-21%,/,/,/,/,/
O=C(CCc1ncc(-c2ccc(F)cc2)o1)Nc1ccccc1,-5%,/,/,/,/,/
Cc1sc2ncnc(N3CCC(C(=O)N(C)CC(=O)Nc4ccccc4Br)CC3)c2c1C,5%,?,?,-2%,-19%,?
O=C(CC12CC3CC(CC(C3)C1)C2)Nc1ccccc1N1CCOCC1,-3%,10µM*,?,-2%,-8%,-5
COc1cc2c(cc1OC)C(C)N(C(=O)c1cc3ccccc3o1)CC2 (centres undefined),21%,?,8.2µM*,?,5.6µM*,-59*
SMILES,12-LOX inh,TDP1 cell noCPT,TDP1 cell CPT,HT1080-NT tox,HT1080 IDH1KD tx,IL1B secr inh
C=CCOc1ccc(C(=O)Nc2ccccc2-c2ccccc2)cc1,7%,/,/,/,/,/
CC(CCc1ccccc1)NC(=O)CSc1nc2cc(Cl)ccc2s1 (centres undefined),9%,/,/,/,/,/
COc1ccc(C(=O)Nc2ccc(S(=O)(=O)N3CCc4ccccc43)cc2)cc1,3%,23µM*,26µM*,-3%,?,-23
Cc1cc(N2CCN(Cc3cn(C)nc3-c3cccc(Cl)c3)CC2)cc(C)n1,-3%,5.8µM*,5.2µM*,15µM*,16µM*,-82*
COc1ccc(-c2noc(C3CCCN(C(=O)c4ccccc4OC)C3)n2)cc1 (centres undefined),10%,15µM*,?,-5%,-9%,-25
CCN(CC)C(=O)Cn1c(=O)n(CCCCCC(=O)NCc2ccccc2)c(=O)c2sccc21,-16%,-18%,-4%,/,/,/
COc1ccc(C=O)c(OCc2cn(CC(=O)c3ccc(O)cc3)nn2)c1,1.3µM*,-10%,-20%,3%,4%,13
Cc1ccc(CN2CCSc3ccc(C(=O)Nc4ccc(C)cc4)cc32)cc1,?,16µM*,16µM*,/,/,/
Cc1nn(-c2ccccc2)c(C)c1CN1CCCCC12Cc1ccccc1CNC2=O (centres undefined),7%[6.33 µM],/,/,/,/,/
O=C(NCc1ccccc1)N1CCCC(c2nc(CCOc3ccc(F)cc3)no2)C1 (centres undefined),20%,/,/,/,/,/
CCOc1cc(C2C3=C(CC(C)(C)CC3=O)OC3=C2C(=O)CC(C)(C)C3)ccc1OC(C)=O,73%,/,/,/,/,/
COc1ccc(-c2noc(CN3CCCC(C(=O)Nc4ccccc4)C3)n2)cc1OC (centres undefined),-27%,/,/,/,/,/
O=C(NCCc1cnc[nH]1)[C@@H]1C[C@H]2C(=O)NCCCCCCN(S(=O)(=O)c3ccccc3)[C@H]2C1,18%,/,/,/,/,/
O=C(c1cccc(OC2CN(Cc3cccc(F)c3F)C2)c1)N1CCOCC1,18%,/,/,/,/,/
CC(=O)NCCC(=O)N1Cc2ccccc2CC2(CCCN(CC3CCOCC3)C2)C1 (centres undefined),2%[6.33 µM],/,/,/,/,/
CCc1ccccc1NC(=O)N1CCc2c([nH]c3ccccc23)C1c1ccc(C)cc1 (centres undefined),-27%,15µM*,16µM*,/,/,/
CCN(CC)C(=O)CSc1nc2ccc(NC(=O)CSc3nnc(N)s3)cc2s1,0%,?,?,1%,-1%,-13
O=C(Nc1ccc(OC(F)(F)F)cc1)C(NS(=O)(=O)c1cccc2nsnc12)c1ccccc1 (centres undefined),-28%,?,16µM*,/,/,/
COc1ccc(C2c3sc(=O)[nH]c3SC3C4CCC(C4)C23)cc1OC (centres undefined),-35%,?,?,-5%,-11%,11
CC1CCN(c2ccc3c(c2)S(=O)(=O)c2cccc(C(=O)NCc4cccc(F)c4)c2C3=O)CC1,-2%,18µM*,?,-3%,-1%,8
CC1CC(C)CN(C(=O)c2nn(C)c3c2CSc2ccccc2-3)C1 (centres undefined),37%,23µM*,?,7%,1%,-28
